Hits are enriched below; roughly 9% of the tested compounds scored in any of these assays.
HTT cytoprotect = cytoprotection in Huntington HTT-Q103 PC12 cell model; PC12 HTT-Q103 induced, cytoprotection, ATP luminescence, 40 h; Potency, µM (doses to about 56.4 µM), for inactives: cytoprotection (ATP increase), hits mostly activators; 0.14% of 230,000 active; note: % of control where 0% means no effect; nearly all actives have a fitted effect of over 45% in size
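ATP quantification (ATPlite) reports survival of PC12 cells in which tebufenozide, 100 nM final, switches on Htt exon 1 with 103 glutamines linked to GFP; compounds are titrated.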
HttQ103 aggreg = reduces HttQ103-GFP aggregates in PC12 cells. AID 1688. 1.1% of 220,000 active. Potency, µM (top dose mostly 46.1 µM), inactives show at the top dose activity change, negative = inhibition, usual class: inhibitors. PC12 HttQ103-GFP aggregates, Acumen cytometry, 40 h; note: % is set by controls: 0 for no effect and ±100 for the full control effect; nearly all actives have a fitted effect of over 60% in size
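Compounds (qHTS titration) were added to PC12 cells expressing an ecdysone-driven HTT exon 1 Q103–GFP fusion after induction with 100 nM tebufenozide. Aggregate formation was measured as GFP objects in cell lysates.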
LMNA splice mod = changes lamin A minigene splicing in HeLa cells | HeLa LMNA splicing GFP/RFP minigene ratio, 48 h | Potency, µM (doses to about 46.1 µM), for the others: at the top dose ratio change, negative = inhibition, actives largely listed as inhibitors | 0.01% of 200,000 active | AID 1487; active = well fitted inhibition curve with a large enough effect in the signal ratio, with a control signal flat, not every such curve was filed as active; inconclusive = small, poorly fitted or top-dose-only effect, or effect the other way, or a change in a side signal; the % refers to the signal ratio; note: % is set by controls: 0 for no effect and ±100 for the full control effect
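S3 HeLa cells stably expressing lamin A-EGFP splicing minigene plus DsRed2, 600 cells/well, 48 h compound exposure at 37C. Laser-scanning cytometry; analysed as GFP (500-530 nm)/RFP (575-640 nm) total intensity ratio; 0.5% DMSO vehicle.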
KinaseGlo FLuc = Kinase-Glo luciferase inhibition (counter-screen); Q27757; Kinase-Glo luciferase, ATP luminescence, 8 min; Potency, µM (doses to about 38.3 µM), for inactives: at the top dose activity change, negative = inhibition, most hits filed as inhibitors; 0.28% of 200,000 active; AID 1379; note: % is set by controls: 0 for no effect and ±100 for the full control effect; nearly all actives have a fitted effect of over 60% in size
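Luminescence was the read-out, taken after 8-minute incubation at ambient temperature. Luciferase turned over luciferin with 10 uM ATP in imidazole pH 7.2 buffer containing KCl, MgCl2, Tween 20 and BSA.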
ALDH1A1 block = ALDH1A1 (human) enzyme inhibition; P00352; Purified ALDH1A1, NADH fluorescence, propionaldehyde substrate; Potency, µM (highest dose often 75.3 µM), for the others: at the highest dose activity, negative = inhibition, hits mostly inhibitors; 7.3% of 220,000 active; active = well fitted inhibition curve with a large enough effect, not every such curve was filed as active; inconclusive = small, poorly fitted or top-dose-only effect, or another doubt; inactive = no such curve, though single readings can be large or run the other way;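 note: plate controls were no enzyme wells and a reference inhibitor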
Target sequence (P00352 whole entry, looked up): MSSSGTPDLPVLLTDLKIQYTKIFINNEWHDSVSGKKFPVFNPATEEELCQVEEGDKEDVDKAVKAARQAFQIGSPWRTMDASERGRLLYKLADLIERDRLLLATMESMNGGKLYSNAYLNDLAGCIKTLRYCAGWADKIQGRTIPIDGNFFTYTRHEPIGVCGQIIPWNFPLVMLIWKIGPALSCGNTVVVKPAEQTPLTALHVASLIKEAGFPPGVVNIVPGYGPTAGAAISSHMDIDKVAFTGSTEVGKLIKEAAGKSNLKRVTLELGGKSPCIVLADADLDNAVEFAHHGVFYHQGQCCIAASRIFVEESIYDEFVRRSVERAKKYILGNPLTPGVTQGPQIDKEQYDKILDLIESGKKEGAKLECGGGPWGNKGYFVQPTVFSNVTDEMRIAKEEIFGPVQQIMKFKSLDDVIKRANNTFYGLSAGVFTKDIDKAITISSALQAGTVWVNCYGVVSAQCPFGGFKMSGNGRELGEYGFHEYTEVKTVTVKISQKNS
HPGD inh = inhibitors of human 15-hydroxyprostaglandin dehydrogenase (HPGD); purified HPGD, NADH fluorescence kinetic, PGE2 substrate; Potency, µM, without a hit: top-dose activity change, negative = inhibition, actives largely listed as inhibitors; 4.3% of 150,000 active; AID 894; active = well fitted inhibition curve with a large enough effect, not every such curve was filed as active; inconclusive = small, poorly fitted or top-dose-only effect, or another doubt; inactive = no such curve, though single readings can be large or run the other way; note: % is set by controls: 0 for no effect and ±100 for the full control effect
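20 nM HPGD preincubated 15 min at room temperature with compound in 50 mM Tris-HCl pH 8, 0.01% Tween 20. Started with 1 mM NAD+ and 30 uM prostaglandin E2; NADH fluorescence (360/450 nm) read 5 times over 30-s intervals, last minus first.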
An asterisk follows results filed as active; ? = inconclusive; . = not tested or not shown; ! = not confirmed by another sample; [ ] = dose if it differs, or a comment. Unless noted, calls come from the whole dose curve; as a rule, active = well fitted curve in the direction sought with a large enough effect; inconclusive = small, poorly fitted or top-dose-only effect, or another doubt; inactive = no such curve, though single readings can be large; an effect the other way counts as inactive or inconclusive. Potency is the fitted concentration of half-maximal effect.

SMILES	HTT cytoprotect	HttQ103 aggreg	LMNA splice mod	KinaseGlo FLuc	ALDH1A1 block	HPGD inh
Cc1ccc(S(=O)(=O)N2CCOCC2)cc1C(=O)Nc1ccc2c(c1)CCC2	-7%[10 µM]	9%	?	-5%	-4%	-10%
COCc1cc(C)nc2sc(C(=O)OC)c(N)c12	1%[0.074 µM]	2%	-15%	1%	-9%	-11%
CCOC(=O)C1(Cc2cccc(Cl)c2)CCCN(C2CCN(C(C)=O)CC2)C1 (configuration not stated)	13%[10 µM]	0%[9.22 µM]	?	4%	-4%	.
O=C(CCN1C(=O)C2C3C=CC(C3)C2C1=O)NCCc1ccccc1 (configuration not stated)	13%[10 µM]	-12%	-5%	-1%	?	-10%
O=C(O)c1ccc(N2CCCCC2)cc1O	14%[10 µM]	-8%[9.22 µM]	.	.	.	.
Cc1cc(C)nc(NS(=O)(=O)c2ccc(CC(C)C)cc2)c1	13%[10 µM]	-3%[9.22 µM]	.	.	.	.
Cc1ccccc1NS(=O)(=O)c1cc(C(=O)Nc2cccc([N+](=O)[O-])c2)ccc1C	25%[10 µM]	?	?	-3%	22µM*	-11%
COC(=O)CCC/C=C1/SCC(NC(=O)c2ccccc2)C1O (configuration not stated)	-11%[0.074 µM]	11%	?	1%	?	-12%
CCOc1ccccc1NC(=O)N1CCC(C(=O)c2ccc(F)cc2)CC1	3%	18%	-12%	-1%	5µM*	-10%
O=C(COC(=O)c1ccc(=O)n(Cc2ccccc2)n1)Nc1ccc2c(c1)OCCO2	-8%	?	7%	4%	8.9µM*	-19%
CN(C)Cc1c(O)ccc2oc(Cc3ccccc3)cc12	-37%[10 µM]	4.5µM*	?	-2%	-1%	-15%
CCN(CC)CCCNC(=O)c1c(O)c2c([nH]c1=O)CCCC2	0%[10 µM]	-12%	0%	-4%	?	-4%
COc1ccc(/C(N)=N/OC(=O)c2ccco2)cc1	-129%	25%	-3%[46 µM]	-26%	0%	.
Cc1cc(=O)oc2cc(O)ccc12	5.6µM*	8%[20.6 µM]	?	3%[17.1 µM]	?	?
CCn1c(SCC(=O)Nc2ccc(C)cc2)nc2nc3c(cc2c1=O)COC(C)(C)C3	15%[10 µM]	11%[9.22 µM]	.	.	?	.
CC(C)n1c(/C=C/c2ccccc2)nc2ccccc21	-24%[10 µM]	20%	-18%	-4%	?	?
O=C(NNc1c2ccccc2nc2ccccc12)c1ccc(O)cc1O	-87%	10µM*	-25%	-11%	-12%	-5%
COC(=O)C1=C(C)NC(=S)N(C(C)=O)C1c1ccccc1 (configuration not stated)	3%[1.9 µM]	-14%	-4%	8%	25µM*	-6%
Cc1nc([N+](=O)[O-])c(Br)n1CC(=O)c1cccc([N+](=O)[O-])c1	-60%[10 µM]	?	-2%[9.22 µM]	6%	25µM*	.
CC[n+]1c(/C=C/c2ccc(N(C)C)cc2)ccc2ccccc21	.	?	?	8.9µM*	?	-25%
CCn1c(SCC(=O)N/N=C(\C)c2ccncc2)nnc1-c1ccc(C)cc1	8%[10 µM]	20%[9.22 µM]	.	.	20µM*	.
Cc1onc(-c2ccccc2)c1-c1ccnn1S(=O)(=O)c1ccc(Cl)cc1	14%[10 µM]	-2%[9.22 µM]	.	.	7.9µM*	.
Cc1ccc(CNC(=O)CN2C(=O)CC(c3ccc(C)c(C)c3)=Nc3ccccc32)cc1	.	.	3%[46 µM]	.	.	.
COc1ccc(C(=O)NCC23C=CC(O2)C2C(=O)N(Cc4ccccc4)C(=O)C23)cc1 (configuration not stated)	-13%	12%	-13%	0%	7.9µM*	-7%
O=C(c1ccccc1)c1ccccc1	1%	.	.	4%[39.9 µM]	25µM*!	-5%
